# Measured values published in the OligoGym collection.
# Biological target: LYPD3
# Test: pooled miR-30 sensor sort-seq; sequence = guide strand
# Settings: shRNA
# Also: reference of the scale not given here.
row,Sequence,sensor-assay potency score (higher = more potent)
1,TCTTGTTCGGGGAGCATCCGTC,-0.769
2,TTCACTGTCTTCATCTTGTTCG,0.494
3,TTGCCGTCGAAGCAGCCCTTGT,-1.63
4,TCATCTGCTTTCTGCACGCAGC,-1.43
5,TAGAAGTGGTGACAGATGTGGT,-0.342
6,TCTGCTTTCTGCACGCAGCTGT,0.703
7,TGCACTCTCATTACCTGCCGGG,-0.389
8,TTGTAGACATGATCGCTGGCGT,-0.346
9,ACTGTCTTCATCTTGTTCGGGG,0.213

# Biological target: LYZL6
# Test: as above
# Settings: shRNA
row,Sequence,sensor-assay potency score (higher = more potent)
1,TTTAGGGCAAGAAAGCTGCTGA,-0.16
2,TATGTTGAACTTGCTTTCCACA,-1.04
3,TCAGCAGATCTTGACAGTCTAC,-0.859
4,TATCTTTGATATGTTGAACTTG,-0.231
5,TAATCGTTGCACCAGTAGTGGC,-1.43
6,CAGATCTTGACAGTCTACGTGG,-1.04
7,AACAGTGCAACCTCCATTCTAC,-0.122
8,ATAATCGTTGCACCAGTAGTGG,-0.825
9,TTGCTTTCCACAAAAGCCAGGC,-0.197
10,ATCTTTGATATGTTGAACTTGC,-0.0692
11,TTGATATGTTGAACTTGCTTTC,-0.485
12,TTTGATATGTTGAACTTGCTTT,0.0932

# Biological target: LZTR1
# Test: as above
# Settings: shRNA
row,Sequence,sensor-assay potency score (higher = more potent)
1,TAGGGTAACAGGAGAACTGGAA,0.345
2,TATGATGTCCAGCAGCAGCTGC,-0.965
3,AATACAAACATCTTGTCCCGGC,-0.355
4,TCATTGAGCATGGTCTTCCCAT,-0.632
5,TTGGAGACCTTGGTGAACTGGT,0.248
6,TACTCGACACTGTCCGAGCAGC,-1.08
7,TTTCACATCGAACCGCAGGAGG,-1.16
8,TTCATCTCCAGGTTCTGCTTGC,0.0647
9,TAACAGGAGAACTGGAACCTGT,-1.05
10,TATTTGATCTTGTCGGTGTAGA,0.13
11,TTAGGGTAACAGGAGAACTGGA,-0.956

# Biological target: MACROD1
# Test: as above
# Settings: shRNA
row,Sequence,sensor-assay potency score (higher = more potent)
1,TGCTTGTCCTTTTTATACCTGG,-0.621
2,TTCGCCTCCTTCCAGTCGGTGG,-1.48
3,TTTCGCCTCCTTCCAGTCGGTG,-1.53
4,TTGAGCTGCTTGTCCTTTTTAT,-0.992
5,TTTCTCATTGAGCTGCTTGTCC,-0.192
6,TCCAGCTTGGTGATGTCGCTGC,-0.0855
7,AACACGCAGATGATCAGCCGGT,-0.183
8,TTCAGCCTGACAAAGTCCTTGC,0.08
